LYPLA1 inh = blocks human lysophospholipase 1, a PME1 counter-screen | O75608 | recombinant LYPLA1, FP-Rh probe fluorescence polarization | inhibition, % at 5.9 µM | hit rate 0.16% among 320,000 | AID 2174;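 active = inhibition above the mean of all tested compounds plus 3 SD, set per campaign, cut at about 14% in these data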;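 note: inhibitors block serine hydrolase probe labeling of LYPLA1 so polarization falls; 0% = enzyme with DMSO and 100% = wells lacking LYPLA1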
Target sequence (O75608 whole entry, looked up): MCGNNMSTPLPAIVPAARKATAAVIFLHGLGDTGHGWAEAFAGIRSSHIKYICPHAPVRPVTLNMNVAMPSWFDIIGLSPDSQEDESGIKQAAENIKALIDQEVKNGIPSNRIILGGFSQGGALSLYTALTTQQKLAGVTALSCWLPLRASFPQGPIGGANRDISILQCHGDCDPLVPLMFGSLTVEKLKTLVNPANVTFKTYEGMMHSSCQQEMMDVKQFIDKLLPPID
GSTO1 inh = GSTO1 inhibition, counter-screen for RBBP9 inhibitors; hit rate 1.1% among 300,000; inhibition, % at 5.96 µM; AID 1974; recombinant GSTO1, activity-based probe fluorescence polarization;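 active = inhibition above the campaign mean inhibition plus 3 SD, cut at about 35% in these data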;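 note: 0% = GSTO1-1 with DMSO and 100% = wells lacking GSTO1-1 enzyme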
Target sequence (P78417 whole entry, looked up): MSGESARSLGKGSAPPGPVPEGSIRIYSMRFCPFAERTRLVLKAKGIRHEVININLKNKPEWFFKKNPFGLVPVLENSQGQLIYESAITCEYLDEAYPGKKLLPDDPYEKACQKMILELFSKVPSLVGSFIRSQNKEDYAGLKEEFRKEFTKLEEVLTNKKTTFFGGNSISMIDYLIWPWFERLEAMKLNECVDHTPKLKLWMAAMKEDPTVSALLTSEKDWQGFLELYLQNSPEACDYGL
EBNA-1 inh = blocks EBNA-1 binding to DNA | hit rate 0.34% among 300,000 | AID 1950 | EBNA-1 DNA binding, fluorescence polarization | inhibition, % at 14.8 µM; in the data active = inhibition above about 28%
ZTA counter = ZTA (EBV) inhibition in EBNA-1 counter-screen; P03206; ZTA-DNA binding, fluorescence polarization; inhibition, % at 11 µM; hit rate 0.15% among 320,000; in the data active = inhibition above about 33%
LYPLA2 counter = LYPLA2 (human) inhibition in PME1 counter-screen | hit rate 0.38% among 320,000 | recombinant LYPLA2, FP-Rh probe fluorescence polarization | O95372 | inhibition, % at 5.9 µM;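 active = inhibition above the screen-wide mean plus 3 SD, limit set per campaign, cut at about 26% in these data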;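 note: 0% = LYPLA2 with DMSO and 100% = wells lacking LYPLA2 enzyme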
Target sequence (O95372 whole entry, looked up): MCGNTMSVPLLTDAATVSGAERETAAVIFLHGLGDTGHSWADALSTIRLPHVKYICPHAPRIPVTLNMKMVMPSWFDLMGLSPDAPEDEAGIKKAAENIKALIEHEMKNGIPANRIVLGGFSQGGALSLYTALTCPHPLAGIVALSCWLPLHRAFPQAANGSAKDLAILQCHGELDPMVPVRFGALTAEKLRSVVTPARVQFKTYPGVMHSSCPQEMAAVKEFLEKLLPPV
PAD4 inh = inhibitors of human PAD4. Q9UM07. hit rate 0.41% among 330,000. recombinant PAD4, RCA probe fluorescence polarization. inhibition, % at 6.36 µM;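 active = percent inhibition above a cutoff equal to the mean of all tested compounds plus 3 SD, cut at about 15% in these data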;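 note: 0% = PAD4 with RCA probe and DMSO and 100% = probe without PAD4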
EBNA-1 confirm = EBNA-1 (EBV) inhibition, confirmation | AID 2292 | inhibition, % at 14.8 µM | hit rate 35% among 830 | Recombinant EBNA-1 DBD, Cy5-DNA fluorescence polarization | shares compounds with EBNA-1 inh;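 active = mean inhibition across replicates above a set limit taken from the earlier primary screen, cut at about 28% in these data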;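 note: plate controls were EBNA-1 protein with DMSO for no effect and wells lacking EBNA-1 for full effect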
ZTA DNA inh trip = counter-screen for EBNA-1 inhibitors: Epstein-Barr virus ZTA inhibitors, triplicate; shares compounds with EBNA-1 inh; Zta-ZRE DNA binding, Cy5 fluorescence polarization; inhibition, % at 11.1 µM; 830 tested, under 10 active; AID 2328;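 active = mean inhibition over triplicates above a set limit taken from the primary EBNA-1 screen, cut at about 37% in these data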;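 note: purified full length Zta protein with Cy5 labeled ZRE DNA probe; 0% = Zta with DMSO and 100% = wells lacking Zta protein; inhibitors lower polarization by freeing the labeled DNA probe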
Starred values were filed as active, the others as inactive; nt = no result given. Hits are enriched below; roughly 1.7% of the tested compounds scored in any of these assays.

SMILES	LYPLA1 inh	GSTO1 inh	EBNA-1 inh	ZTA counter	LYPLA2 counter	PAD4 inh	EBNA-1 confirm	ZTA DNA inh trip
CCCn1c(C)cc(/C=C(\C#N)C(=O)OCC(=O)Nc2cccc(OC)c2)c1C	-10.0	-0.3	67.2*	2.6	14.2	-8.2	0.4	2.2
O=C(NC(=S)Nc1ccc(NC(=O)c2cccs2)cc1)c1ccco1	-0.3	-6.0	8.0	0.0	5.3	0.2	nt	nt
COc1ccccc1N1CCN(c2ccc([N+](=O)[O-])cc2Cl)CC1	1.3	5.7	38.2*	1.9	0.8	-4.6	-12.9	-1.8
COc1ccc(Nc2nnc(SCC(=O)c3cc4ccccc4o3)s2)cc1	-13.4	-5.9	44.1*	-6.6	-34.0	-9.3	36.9*	2.1
COc1ccc(NC(=O)Nc2ccc(F)c(F)c2)c(OC)c1	-2.4	11.2	3.6	0.4	6.1	-8.5	nt	nt
CCOc1ccc(NC(=O)CCC(=O)N/N=C/c2ccc3c(c2)OCO3)cc1	2.6	-2.4	35.0*	2.1	1.9	3.3	17.8	1.9
CCC(=O)Nc1ccc(Cl)c(NC(=S)NC(=O)c2cc3ccccc3o2)c1	-3.7	1.8	38.8*	-3.2	-1.0	-0.8	17.6	2.8
Cc1cc(CSc2ccccc2)ccc1NC(=O)c1cccc([N+](=O)[O-])c1	0.8	-2.8	28.4*	5.4	3.6	-4.7	13.2	15.0
O=C(Nc1ccc(S(=O)(=O)Nc2nccs2)cc1)c1ccc(N2C(=O)c3ccccc3C2=O)cc1	-33.5	-0.6	61.4*	-2.3	-87.2	-10.6	24.9	30.9
CSc1ccc(CCNC(=O)CCc2nnc3ccc(N4CCC5(CC4)OCCO5)nn23)cc1	-4.9	2.6	-8.0	9.2	-13.8	0.9	nt	nt
CC[n+]1ccc(/C=C/c2c[nH]c3ccccc23)cc1	-2.7	-4.3	42.4*	10.3	-5.0	-10.5	5.2	-0.6
CCCCCNC(=O)C1CCC(Cn2c(=S)[nH]c3ccccc3c2=O)CC1 (stereo not drawn)	2.4	-3.0	44.2*	-3.3	-3.4	-1.8	20.9	2.9
CNc1ccc(Br)cc(C(=O)/C=C/c2ccc(OC)cc2)c1=O	1.0	28.4	4.1	10.1	-1.9	-4.4	nt	nt
CCCN(CC(=O)Nc1ccc(C(N)=O)cc1)CC(=O)Nc1ccc(Cl)cc1Cl	1.9	0.9	28.7*	-0.2	-0.1	1.6	10.2	6.8
O=C(O)COc1ccc(/C=N/n2c(COc3ccccc3)nc3ccccc3c2=O)cc1	-3.0	1.6	-5.9	-0.5	-6.9	-2.9	nt	nt
Cc1ccc(C)c(C(C)NC(=S)NCc2ccc(F)cc2)c1 (stereo not drawn)	-1.1	-2.6	-5.9	-14.3	-4.5	-4.0	nt	nt
O=[N+]([O-])c1ccc(N=Nc2c(Cl)cc(O)cc2Cl)cc1	9.5	56.5*	9.3	-4.8	24.3	15.7*	nt	nt
O=C1COc2ccc(C(=O)NCc3ccco3)cc2N1	-1.0	6.0	2.4	-14.5	-5.7	2.6	nt	nt
O=C(Cn1cnc2c(nnn2Cc2ccc(Cl)cc2)c1=O)OCc1ccccc1	1.6	4.5	29.9*	1.5	10.6	3.6	12.1	6.5
O=C1CN(C(=O)c2cccc(F)c2)C(c2ccc(F)cc2)c2cc(F)ccc2N1 (stereo not drawn)	0.8	0.8	-3.0	8.6	-2.0	2.7	nt	nt
COc1ccc(-c2cn(Cc3ccc(C(=O)c4ccccc4)cc3)nn2)cc1	-1.9	2.5	27.9*	-18.7	-0.1	2.7	0.1	15.1
O=C(COc1ccc2c(c1)OCO2)Nc1ccc2c(c1)oc1ccccc12	-8.4	-26.2	70.9*	5.6	-25.8	-12.3	11.1	14.9
O=C(OCCN1C(=O)c2ccccc2C1=O)c1ccccc1	-4.0	4.1	46.2*	19.2	2.0	-2.1	-11.6	6.3
COc1ccc(C([O-])=Nc2ccc[n+](-c3nc4ccccc4nc3NS(=O)(=O)c3ccccc3)c2)cc1	-6.8	-6.8	28.8*	1.3	-10.9	-2.6	0.4	-6.5
CC(=O)c1c(C(C)=O)c(C)n(-c2cccc([N+](=O)[O-])c2)c1C	0.9	13.9	8.7	-12.0	4.0	0.1	nt	nt
SMILES	LYPLA1 inh	GSTO1 inh	EBNA-1 inh	ZTA counter	LYPLA2 counter	PAD4 inh	EBNA-1 confirm	ZTA DNA inh trip
Cc1ccc2c(c1)[nH]c1c(=O)n(Cc3ccco3)cnc12	0.8	3.7	69.6*	14.7	0.6	-0.7	37.4*	0.3
COc1ccc(-c2ccc(C#N)c(SCC(=O)NCCc3ccccc3)n2)cc1OC	-8.7	-5.5	28.1*	-0.9	-22.3	-2.0	-5.5	0.2
O=C(c1cccc(-c2ccc(O)cc2)c1)N1CCN(c2ccc(F)cc2)CC1	-0.7	2.0	40.4*	-6.1	-1.0	0.8	20.4	-3.3
O=C(CCN1C(=O)C2CC=CCC2C1=O)Nc1cc(C(F)(F)F)ccc1N1CCCC1 (stereo not drawn)	0.7	35.7*	5.6	11.5	1.5	0.9	nt	nt
CCOC(=O)CN(C(=O)CSc1nnc2c(n1)[nH]c1ccccc12)c1ccccc1	-7.7	-10.6	40.4*	4.4	-2.4	-1.1	-5.7	-5.9
Cc1ccc(S(=O)(=O)N2CCN(C(=S)NCCc3ccccc3)CC2)cc1	2.0	-4.1	65.4*	-2.8	8.6	-0.6	11.4	-1.6
O=c1[nH]cc(S(=O)(=O)N2CCOCC2)c(=O)[nH]1	-1.2	-5.8	-4.1	-1.6	-2.0	-2.5	nt	nt
Brc1cccc(OCCSc2ncccn2)c1	1.5	-1.1	-11.6	-5.5	6.8	1.1	nt	nt
O=C(COc1ccc([N+](=O)[O-])cc1)N(C1CCCCC1)C1CCS(=O)(=O)C1 (stereo not drawn)	2.6	4.6	-20.7	-3.0	-0.8	-6.7	nt	nt
CN(C(=O)COC(=O)c1ccccc1SCC(=O)N1CCCC1)c1ccccc1	-0.7	-3.3	-6.5	-22.6	7.1	3.2	nt	nt
CCN(CC(=O)Nc1ccccc1OC)C(=O)c1cc(-c2ccccc2)nn1-c1ccccc1	0.5	0.5	44.9*	1.6	-0.6	-3.5	-5.8	-10.6
COCCNC(=O)c1ccc(-n2c(SCc3cc(F)ccc3F)nc3ccccc3c2=O)cc1	0.5	3.6	39.6*	-8.0	8.4	-1.6	9.3	-4.5
CCOC(=O)C1CCCN(S(=O)(=O)c2ccc(Br)s2)C1 (stereo not drawn)	-0.5	9.2	0.1	-10.5	3.0	-4.0	nt	nt
O=C(NCCc1ccncc1)c1ccc2nc(Cc3cccc(Cl)c3)oc2c1	9.8	1.3	0.8	8.8	11.9	-4.4	nt	nt
Cc1ccc(-c2nn3c(-c4ccco4)nnc3c3ccccc23)cc1S(=O)(=O)NCC1CCCO1 (stereo not drawn)	-1.1	0.5	85.9*	1.6	-10.8	-5.3	-4.0	-5.5
CCOC(=O)CSc1nc2ccccc2c(=O)n1-c1ccc(C(=O)NCCOC)cc1	4.0	-3.3	-0.6	-0.3	7.4	0.4	nt	nt
O=C(O/N=C\c1ccc(N2CCOCC2)c([N+](=O)[O-])c1)c1ccc(F)cc1	4.5	-2.3	-8.5	-9.9	10.9	-6.2	nt	nt

Source: PubChem
